According to PubChem BioAssay (Tox21):
Records with an inconclusive call do not appear. Unmarked numbers belong to inactive results. Calls come from the whole dose curve; as a rule, active = well fitted cell-killing curve with a large enough effect in the repeat runs; inconclusive = weak or mixed curves, or effect the other way; inactive = no such curve, though single readings can be large or run the other way.

experiment: qHTS assay to identify small molecule agonists of the RXR signaling pathway - cell viability counter screen (AID 1159529); details: RXR-alpha-bla HEK293T viability, CellTiter-Glo, 16 h; series mostly up to 76.8 µM; activity change, negative = cytotoxicity: at the top concentration;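 note: HEK 293T cells carrying an RXR-alpha UAS beta-lactamase reporter; nearly all actives have a fitted effect of over 50% in size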
Summary of the method: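 Steps: seed RXR-alpha-UAS-bla HEK 293T cells in assay medium containing 2% charcoal-stripped FBS; incubate 5 hr; add compounds in DMSO; incubate 16 hr at 37 C; after the bla read, add CellTiter-Glo and read luminescence at 30 min.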
% is set by controls: 0 for no effect and ±100 for the full control effect.

First: Cc1cc(S(=O)(=O)O)ccc1N=Nc1c(O)ccc2ccccc12
Second: O=C(N[C@@H](c1ccccc1)[C@@H]1CCCCN1)c1cccc(C(F)(F)F)c1Cl
The “activity change, negative = cytotoxicity” value of the first is higher: 3.71% for the first, -14.4% for the second.

Compared with `C1COCO1`, `O=C1NCCN1` is lower in “activity change, negative = cytotoxicity” value: 0.134% for the first, -10.1% for the second.

Compared with `CC(C)CCCCCCOC(=O)CCCCC(=O)OCCCCCCC(C)C`, `C=CCOC(=O)/C=C\C(=O)OCC=C` is lower in “activity change, negative = cytotoxicity” value: 10.1% for the first, 0.78% for the second.

Going from `COC(=O)Nc1nc2ccc(C(=O)c3cccs3)cc2[nH]1` to `CN(C(=O)C(Cl)Cl)c1ccc(OC(=O)c2ccco2)cc1`, the “activity change, negative = cytotoxicity” value falls from 2.63% [at 35.3 µM] to 0.518% [at 35.3 µM].

Compared with `CCc1c2c(nc3ccc(OC(=O)N4CCC(N5CCCCC5)CC4)cc13)-c1cc3c(c(=O)n1C2)COC(=O)[C@]3(O)CC`, `CO/N=C1\CN(c2nc3c(cc2F)c(=O)c(C(=O)O)cn3C2CC2)CC1CN` (centres undefined) is higher in “activity change, negative = cytotoxicity” value: -6.28% [at 35.3 µM] for the first, -5.82% [at 35.3 µM] for the second.

Compared with `Cc1ccc(Nc2nccc(N(C)c3ccc4c(C)n(C)nc4c3)n2)cc1S(N)(=O)=O`, `CCc1cccc(N(C)C(N)=Nc2cccc3ccccc23)c1` is lower in “activity change, negative = cytotoxicity” value: -12.4% [at 35.3 µM] for the first, -16.9% [at 35.3 µM] for the second.

Going from `O=C(N/N=C/c1ccc([N+](=O)[O-])o1)c1ccc(O)cc1` to `CN1C(=O)CC(C)(c2ccccc2)C1=O` (centres undefined), the “activity change, negative = cytotoxicity” value rises from -8.25% [at 35.3 µM] to 1.11% [at 35.3 µM].

Going from `C[C@]12CCC(=O)C=C1C=C[C@@H]1[C@@H]2CC[C@@]2(C)[C@H]1CC[C@@]21CCC(=O)O1` to `CC(=O)[C@H]1CC[C@H]2[C@@H]3C[C@H](C)C4=CC(=O)CC[C@]4(C)[C@H]3[C@@H](O)C[C@]12C`, the “activity change, negative = cytotoxicity” value falls from 0.606% [at 35.3 µM] to -1.7% [at 35.3 µM].

Compared with `CCC1(C)CC(=O)NC1=O` (centres undefined), `C[N+](C)(C)CCOC(N)=O` is higher in “activity change, negative = cytotoxicity” value: 6.35% [at 35.3 µM] for the first, 8.32% [at 35.3 µM] for the second.

For `CCC(C(=O)OCCN(CC)CC)c1ccccc1` (centres undefined), the “activity change, negative = cytotoxicity” value was -6.2% [at 35.3 µM].
